Where “and” joins values, the source holds several entries; their conditions need not be identical. Equal values may be shown once. Some structures have more than one record in an assay (separate samples or runs), and their calls can disagree. Calls of active or inactive are those of the source. The calls were made as follows: active = hit-call score of the fitted dose curve at least 0.9, where 1 is the maximum; inactive = score below 0.9.
Experiment: ATG_ISRE_CIS: Attagene CIS-FACTORIAL HepG2 Assay for human Interferon Regulatory Factor 1 (IRF1) binding to an Interferon-Stimulated Response Element (ISRE) (AID 2282948)
Details: HepG2 ISRE cis-reporter (Attagene), mRNA transcription readout; actives raise or lower the signal
Protocol: ATG_CIS is a cell-based, multiplexed-readout assay that uses HepG2, a human liver cell line, with measurements taken at 24 hours after chemical dosing in a 24-well plate.ATG_ISRE_CIS is one of 52 assay component(s) measured or calculated from the ATG_CIS assay. It is designed to make measurements of mRNA induction, a form of inducible reporter, as detected with fluorescence intensity signals by Reverse transcription polymerase chain reaction (RT-PCR) and Capillary electrophoresis technology.Data from the assay component ATG_ISRE_CIS was analyzed into 1 assay endpoint. This assay endpoint, ATG_ISRE_CIS, was analyzed with bidirectional fitting relative to DMSO as the negative control and baseline of activity. Using a type of inducible reporter, measures of mRNA for gain or loss-of-signal activity can be used to understand the reporter gene at the transcription factor-level as they relate to the gene IRF1. Furthermore, this assay endpoint can be referred to as a primary readout, because this assay has produced multiple assay endpoints where this one serves a reporter gene function. To generalize the intended target to other relatable targets, this assay endpoint is annotated to the dna binding intended target family, where the subfamily is interferon regulatory factors.
Human liver HepG2 cells are transiently transfected with multiple reporter transcription units (MRTUs) in 6-well plates using FuGene 6 reagent (Roche; 3 ml FuGene/1 mg DNA). The MRTU constructs are regulated by a cis-regulating element (promoter). […] A major difference between the CIS and TRANS system is that in CIS activities of endogenous TFs are measured, whereas the TRANS assay evaluates changes in activities of exogenous, chimeric NR-Gal4 proteins. […] At the end of 24 hour incubation, total RNA was isolated using TriZol reagent (Invitrogen). The isolated RNA is then reverse-transcribed using oligo(dT) primer and Mo-MLV reverse transcriptase (Invitrogen) with DNAse I (Ambion) treatment for 30 min. The one-tenth of the produced cDNA was amplified by PCR using Taq DNA polymerase (Invitrogen) and two reporter sequence-specific primers. The PCR products were fluorescently labeled by primer extension with 6-arboxyfluorescein (6-FAM) 5'-labeled reporter sequence-specific primer (2 min at 95 C, 20 s at 68 C and 10 min at 72 C) and these products were digested with 5U of HpaI (New England Biolabs) for 2h at 37 C. The fragments were purified using Qiaquick PCR columns (Qiagen), analyzed on an ABI 3130xL genetic analyzer (Applied Biosystems) with peak positions identified by using a set of X-rhodamine (ROX)-labeled MapMarker1000 molecular weight standards (BioVentures). The raw capillary electrophoresis data was processed using Attagraph software (Attagene).

| SMILES | outcome | AC50 |
| --- | --- | --- |
| Oc1cccc(O)c1 | inactive | – |
| NC(=O)N(O)[C@@H]1C=C[C@H](Oc2cccc(Oc3ccc(F)cc3)c2)C1 | inactive | – |
| OCCC(F)(F)C(F)(F)C(F)(F)C(F)(F)C(F)(F)C(F)(F)C(F)(F)C(F)(F)F | inactive | 150 µM (active) |
| CC(O)CO (stereo not given) | inactive | – |
| CCN(CC)CCNc1ccc(CNC=O)c2sc3ccc(OC)cc3c(=O)c12 | inactive | – |
| C[C@@H]1C[C@H]2[C@@H]3CCC4=CC(=O)C=C[C@]4(C)[C@@]3(F)[C@@H](O)C[C@]2(C)[C@@]1(O)C(=O)COP(=O)(O)O | inactive | – |
| C#C[C@]1(O)CC[C@H]2[C@@H]3CCC4=CC(=O)CC[C@@H]4[C@H]3CC[C@@]21C | inactive | – |
| CCCCCCC(=O)O | inactive | – |
| COCC(C)OCC(C)O (stereo not given) | inactive | – |
| O=C(OCCOCCOC(=O)c1ccccc1)c1ccccc1 | inactive | – |
| C=C(C)C(=O)OCCC(F)(F)C(F)(F)C(F)(F)C(F)(F)C(F)(F)C(F)(F)F | inactive | – |
| O=C(O)Cc1cc(I)c(Oc2cc(I)c(O)c(I)c2)c(I)c1 | inactive | – |
| CC(C)(C)c1cc(C(C)(C)C)c(O)c(C(C)(C)C)c1 | inactive | 138 µM (active) |
| Cc1ccc(S(=O)(=O)O)c(C)c1 | inactive | – |
| CC[C@H](c1ccc(O)cc1)[C@@H](CC)c1ccc(O)cc1 | inactive | 11.1 µM (active) and 17.2 µM (active) |
| CCc1nn(C2CCCCC2)c2cc(C3(C#N)CCC(C(=O)O)CC3)ccc12 (stereo not given) | – | 67.2 µM (active) |
| CC(=O)CC(C)(C)O | inactive | – |
| c1ccc2c(c1)ccc1ccccc12 | inactive | – |

| SMILES | outcome | AC50 |
| --- | --- | --- |
| Cc1cc(CCN2CCN(c3nsc4ccccc34)CC2)cc2c1NC(=O)CC2(C)C | – | 8.79 µM (active) |
| N#C[C@@H]1CC(F)(F)CN1C(=O)CNC1CC2CCC(C1)N2c1ncccn1 (stereo not given in full) | inactive | – |
| CCC(C)(C)C1CCC(O)CC1 (stereo not given) | inactive | – |
| CC(C)(C)c1cccc(C(C)(C)C)c1O | – | 162 µM (active) |
| CN1CCN(c2ccccc2/C=C2\SCCN(c3ccc(Cl)c(Cl)c3)C2=O)CC1 | inactive | – |
| CN(C)C=O | inactive | – |
| CC[C@H](C)[C@@H](C(=O)O)n1sc2ccccc2c1=O | inactive | – |
| Nc1cccc2c(N)cccc12 | inactive | – |
| CC1=C(/C=C/C(C)=C/C=C/C(C)=C/C(=O)O)C(C)(C)CCC1 | – | 54.4 µM (active) and 106 µM (active) |
| CCC(=C(c1ccc(O)cc1)c1ccc(OCCN(C)C)cc1)c1ccccc1 | inactive | 9.63 µM (active) |
| CCCOc1sc(C(=O)N2CCC(c3cc(CN)ccc3F)CC2)c(C)c1Br | inactive | – |
| CCc1ccc(CCOc2ccc(CC3SC(=O)NC3=O)cc2)nc1 (stereo not given) | inactive | – |
| CCCCCCCCC(=O)O | inactive | – |
| CCOC(=O)CC(O)(CC(=O)OCC)C(=O)OCC | inactive | – |
| OC1CCCCC1 | inactive | – |
| CCCCOCCO | inactive | – |
| CCCOC(=O)c1ccc(O)cc1 | inactive | – |
| CC(C)(C)CC(C)(C)c1ccc(O)c(-n2nc3ccccc3n2)c1 | inactive | – |

From PubChem BioAssay (EPA / NIEHS)
